Our source for the inhibition values is ChEMBL document CHEMBL1961873, “Compounds: GSK PKIS; Assays: Nanosyn kinase panel” (2012).

Usually inhibition stands for the change of the read-out against control, counted positive when it falls.

The structures appear in SMILES notation.

The target of assay [1] is Protein kinase C gamma type (Homo sapiens) (UniProt P05129). The conditions noted are these: at 1 µM.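 Also: each value is an averaged percent inhibition of the enzyme.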
Assay [2] addresses T1, Protein kinase C iota type (Homo sapiens) (UniProt P41743).
T1 sequence (whole entry): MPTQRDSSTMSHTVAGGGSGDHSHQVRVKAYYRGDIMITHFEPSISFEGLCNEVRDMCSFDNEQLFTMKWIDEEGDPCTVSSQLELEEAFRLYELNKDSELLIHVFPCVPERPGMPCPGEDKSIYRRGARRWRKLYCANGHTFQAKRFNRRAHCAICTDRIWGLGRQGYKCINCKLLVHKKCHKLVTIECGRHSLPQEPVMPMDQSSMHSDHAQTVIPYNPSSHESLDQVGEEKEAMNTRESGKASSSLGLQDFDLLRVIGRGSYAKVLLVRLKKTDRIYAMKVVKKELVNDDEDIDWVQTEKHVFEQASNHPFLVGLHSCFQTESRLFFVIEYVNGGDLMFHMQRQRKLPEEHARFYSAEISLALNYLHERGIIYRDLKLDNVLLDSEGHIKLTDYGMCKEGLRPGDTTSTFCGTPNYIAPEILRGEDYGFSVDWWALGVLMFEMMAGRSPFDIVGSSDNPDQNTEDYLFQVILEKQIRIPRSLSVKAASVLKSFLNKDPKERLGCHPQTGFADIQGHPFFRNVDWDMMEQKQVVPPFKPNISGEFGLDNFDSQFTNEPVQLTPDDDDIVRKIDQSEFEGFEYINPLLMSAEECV
The conditions noted are these: at 0.1 µM.

Assay [3] concerns the target T1, Protein kinase C iota type (Homo sapiens). The conditions noted are these: at 1 µM.
In assay [4] the target is Protein kinase C theta type (Homo sapiens) (UniProt Q04759). The conditions noted are these: at 0.1 µM.
Assay [5] has the same target. The conditions noted are these: at 1 µM.
Assay [6] deals with Protein kinase C beta type (Homo sapiens) (UniProt P05771). The conditions noted are these: at 0.1 µM.
The target is the same in assay [7]. The conditions noted are these: at 1 µM.
Assay [8] concerns the target T2, Serine/threonine-protein kinase D1 (Homo sapiens) (UniProt Q15139).
T2 sequence (whole entry): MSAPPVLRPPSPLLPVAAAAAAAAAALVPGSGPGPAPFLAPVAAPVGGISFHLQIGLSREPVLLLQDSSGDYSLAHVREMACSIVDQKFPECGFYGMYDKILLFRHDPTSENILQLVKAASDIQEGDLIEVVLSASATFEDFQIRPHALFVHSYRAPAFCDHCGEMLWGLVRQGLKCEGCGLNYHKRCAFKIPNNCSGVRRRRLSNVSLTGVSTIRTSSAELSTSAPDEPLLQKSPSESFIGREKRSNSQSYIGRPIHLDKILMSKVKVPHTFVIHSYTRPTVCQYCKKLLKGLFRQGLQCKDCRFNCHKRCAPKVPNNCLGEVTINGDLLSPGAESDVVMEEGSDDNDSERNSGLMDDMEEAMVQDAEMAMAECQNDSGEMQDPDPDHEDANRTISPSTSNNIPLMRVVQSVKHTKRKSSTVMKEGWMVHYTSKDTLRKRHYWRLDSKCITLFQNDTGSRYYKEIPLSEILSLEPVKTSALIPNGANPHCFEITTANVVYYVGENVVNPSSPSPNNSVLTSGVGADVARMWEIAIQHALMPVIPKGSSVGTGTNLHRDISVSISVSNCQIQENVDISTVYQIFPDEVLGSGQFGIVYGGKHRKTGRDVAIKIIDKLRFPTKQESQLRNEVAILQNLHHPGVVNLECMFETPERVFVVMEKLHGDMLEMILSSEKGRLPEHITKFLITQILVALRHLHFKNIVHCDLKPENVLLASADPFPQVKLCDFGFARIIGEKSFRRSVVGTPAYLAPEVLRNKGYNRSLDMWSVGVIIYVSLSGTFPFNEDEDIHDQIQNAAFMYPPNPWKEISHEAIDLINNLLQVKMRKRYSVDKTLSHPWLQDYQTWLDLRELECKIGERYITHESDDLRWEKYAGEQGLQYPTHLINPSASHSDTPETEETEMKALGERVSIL
The conditions noted are these: at 0.1 µM.

Assay [9] addresses T2, Serine/threonine-protein kinase D1 (Homo sapiens). The conditions noted are these: at 1 µM.
Assay [10] concerns the target T3, Serine/threonine-protein kinase D2 (Homo sapiens) (UniProt Q9BZL6).
T3 sequence (whole entry): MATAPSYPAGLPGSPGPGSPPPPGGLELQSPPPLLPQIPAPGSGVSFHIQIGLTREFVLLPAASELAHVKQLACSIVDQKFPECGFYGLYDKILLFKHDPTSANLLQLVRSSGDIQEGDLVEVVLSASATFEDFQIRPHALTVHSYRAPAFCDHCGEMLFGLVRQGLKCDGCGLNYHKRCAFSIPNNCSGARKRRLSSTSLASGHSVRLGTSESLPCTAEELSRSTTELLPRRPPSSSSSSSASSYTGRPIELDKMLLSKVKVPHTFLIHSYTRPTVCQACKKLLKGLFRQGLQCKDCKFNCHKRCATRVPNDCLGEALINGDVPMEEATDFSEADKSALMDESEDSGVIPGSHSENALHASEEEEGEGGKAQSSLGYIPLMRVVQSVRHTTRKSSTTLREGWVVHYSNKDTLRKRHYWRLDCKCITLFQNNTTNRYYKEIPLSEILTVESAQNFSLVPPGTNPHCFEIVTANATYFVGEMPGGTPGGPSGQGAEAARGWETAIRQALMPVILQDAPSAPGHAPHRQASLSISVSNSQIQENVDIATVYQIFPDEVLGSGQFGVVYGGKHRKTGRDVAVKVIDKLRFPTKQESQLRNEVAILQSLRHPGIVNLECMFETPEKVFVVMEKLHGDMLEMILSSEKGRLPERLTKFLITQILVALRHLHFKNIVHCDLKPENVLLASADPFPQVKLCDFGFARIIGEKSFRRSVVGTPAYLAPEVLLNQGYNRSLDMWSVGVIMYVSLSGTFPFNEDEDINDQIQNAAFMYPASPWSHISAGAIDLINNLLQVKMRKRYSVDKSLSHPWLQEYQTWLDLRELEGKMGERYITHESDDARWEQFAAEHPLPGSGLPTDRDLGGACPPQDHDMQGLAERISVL
The conditions noted are these: at 0.1 µM.

The target of assay [11] is T3, Serine/threonine-protein kinase D2 (Homo sapiens). The conditions noted are these: at 1 µM.
Assay [12] deals with T4, Serine/threonine-protein kinase D3 (Homo sapiens) (UniProt O94806).
T4 sequence (whole entry): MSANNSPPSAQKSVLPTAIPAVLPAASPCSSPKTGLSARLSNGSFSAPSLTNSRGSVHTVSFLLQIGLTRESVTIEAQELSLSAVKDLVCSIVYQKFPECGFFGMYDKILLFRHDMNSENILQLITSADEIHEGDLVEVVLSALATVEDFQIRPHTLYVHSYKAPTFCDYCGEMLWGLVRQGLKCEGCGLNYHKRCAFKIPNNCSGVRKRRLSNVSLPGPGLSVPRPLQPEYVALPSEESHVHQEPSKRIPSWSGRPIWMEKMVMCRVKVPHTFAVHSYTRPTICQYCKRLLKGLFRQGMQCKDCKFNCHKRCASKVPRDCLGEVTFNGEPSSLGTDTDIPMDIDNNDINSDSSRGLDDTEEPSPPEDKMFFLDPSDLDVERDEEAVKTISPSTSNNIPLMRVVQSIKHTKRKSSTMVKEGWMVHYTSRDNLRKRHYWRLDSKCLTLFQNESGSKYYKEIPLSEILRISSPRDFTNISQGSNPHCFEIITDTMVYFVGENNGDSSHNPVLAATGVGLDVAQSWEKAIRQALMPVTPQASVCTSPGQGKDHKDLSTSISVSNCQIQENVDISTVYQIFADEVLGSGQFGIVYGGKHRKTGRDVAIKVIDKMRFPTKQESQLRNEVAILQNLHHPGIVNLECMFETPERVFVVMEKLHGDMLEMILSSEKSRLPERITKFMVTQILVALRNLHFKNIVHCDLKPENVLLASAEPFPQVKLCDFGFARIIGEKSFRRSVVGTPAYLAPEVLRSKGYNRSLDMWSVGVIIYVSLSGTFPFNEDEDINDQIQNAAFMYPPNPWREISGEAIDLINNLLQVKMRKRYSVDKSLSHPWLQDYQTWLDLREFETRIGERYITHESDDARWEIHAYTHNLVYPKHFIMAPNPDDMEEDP
The conditions noted are these: at 0.1 µM.

The target of assay [13] is T4, Serine/threonine-protein kinase D3 (Homo sapiens). The conditions noted are these: at 1 µM.
Assay [14] concerns the target T5, cGMP-dependent protein kinase 1 (Homo sapiens) (UniProt Q13976).
T5 sequence (whole entry): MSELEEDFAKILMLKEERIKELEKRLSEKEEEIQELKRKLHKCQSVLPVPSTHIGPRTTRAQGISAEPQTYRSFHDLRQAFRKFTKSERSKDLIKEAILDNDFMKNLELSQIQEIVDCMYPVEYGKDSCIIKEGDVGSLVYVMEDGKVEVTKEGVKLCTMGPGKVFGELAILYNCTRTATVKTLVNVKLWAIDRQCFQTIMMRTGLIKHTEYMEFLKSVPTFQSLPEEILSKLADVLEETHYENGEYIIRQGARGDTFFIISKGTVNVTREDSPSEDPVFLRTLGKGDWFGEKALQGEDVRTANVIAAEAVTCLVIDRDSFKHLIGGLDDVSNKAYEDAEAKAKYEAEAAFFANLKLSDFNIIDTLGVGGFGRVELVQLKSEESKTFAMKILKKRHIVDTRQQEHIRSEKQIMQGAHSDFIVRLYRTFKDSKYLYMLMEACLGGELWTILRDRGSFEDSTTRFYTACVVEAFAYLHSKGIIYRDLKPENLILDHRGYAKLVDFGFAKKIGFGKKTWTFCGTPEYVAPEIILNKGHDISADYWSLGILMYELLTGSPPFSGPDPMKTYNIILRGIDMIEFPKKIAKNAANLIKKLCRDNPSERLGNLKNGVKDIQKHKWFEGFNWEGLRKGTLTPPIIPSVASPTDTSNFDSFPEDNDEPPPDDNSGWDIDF
The conditions noted are these: at 0.1 µM.

For assay [15], the target named is T5, cGMP-dependent protein kinase 1 (Homo sapiens). The conditions noted are these: at 1 µM.
The target in assay [16] is T6, cGMP-dependent protein kinase 2 (Homo sapiens) (UniProt Q13237).
T6 sequence (whole entry): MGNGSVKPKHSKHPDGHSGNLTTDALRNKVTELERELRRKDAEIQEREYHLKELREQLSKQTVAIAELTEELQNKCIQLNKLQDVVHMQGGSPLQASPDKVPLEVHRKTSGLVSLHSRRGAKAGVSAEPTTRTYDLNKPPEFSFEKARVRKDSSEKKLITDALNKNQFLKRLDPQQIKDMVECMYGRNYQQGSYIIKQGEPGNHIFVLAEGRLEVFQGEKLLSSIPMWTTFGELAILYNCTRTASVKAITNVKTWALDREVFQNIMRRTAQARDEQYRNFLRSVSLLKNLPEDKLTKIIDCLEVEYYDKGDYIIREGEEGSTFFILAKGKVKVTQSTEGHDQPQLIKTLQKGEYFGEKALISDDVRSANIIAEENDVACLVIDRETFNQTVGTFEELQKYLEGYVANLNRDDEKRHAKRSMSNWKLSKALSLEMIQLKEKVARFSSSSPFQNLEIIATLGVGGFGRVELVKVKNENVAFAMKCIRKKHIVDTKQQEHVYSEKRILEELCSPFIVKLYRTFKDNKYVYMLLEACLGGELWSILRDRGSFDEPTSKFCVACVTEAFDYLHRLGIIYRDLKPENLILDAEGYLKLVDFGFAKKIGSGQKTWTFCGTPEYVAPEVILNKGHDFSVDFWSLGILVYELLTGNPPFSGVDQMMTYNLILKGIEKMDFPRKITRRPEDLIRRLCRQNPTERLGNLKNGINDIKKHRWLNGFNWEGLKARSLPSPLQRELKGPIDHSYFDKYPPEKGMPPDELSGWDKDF
The conditions noted are these: at 0.1 µM.

The target in assay [17] is T6, cGMP-dependent protein kinase 2 (Homo sapiens). The conditions noted are these: at 1 µM.
For assay [18], the target named is T7, cAMP-dependent protein kinase catalytic subunit PRKX (Homo sapiens) (UniProt P51817).
T7 sequence (whole entry): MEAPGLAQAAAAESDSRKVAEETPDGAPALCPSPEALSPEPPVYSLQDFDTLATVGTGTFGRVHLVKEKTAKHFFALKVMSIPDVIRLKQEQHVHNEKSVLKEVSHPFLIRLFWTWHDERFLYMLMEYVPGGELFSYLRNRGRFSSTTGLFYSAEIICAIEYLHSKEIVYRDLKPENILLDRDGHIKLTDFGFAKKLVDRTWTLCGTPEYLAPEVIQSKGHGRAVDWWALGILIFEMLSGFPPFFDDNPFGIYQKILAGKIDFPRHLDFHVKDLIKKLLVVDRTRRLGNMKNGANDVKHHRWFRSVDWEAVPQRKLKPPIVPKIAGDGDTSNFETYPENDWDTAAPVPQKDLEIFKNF
The conditions noted are these: at 0.1 µM.

Assay [19] concerns the target T7, cAMP-dependent protein kinase catalytic subunit PRKX (Homo sapiens). The conditions noted are these: at 1 µM.
Assay [20] addresses Rho-associated protein kinase 1 (Homo sapiens) (UniProt Q13464). The conditions noted are these: at 0.1 µM.

Sequence of Protein kinase C beta type (Homo sapiens) (P05771 2-671 limits assumed): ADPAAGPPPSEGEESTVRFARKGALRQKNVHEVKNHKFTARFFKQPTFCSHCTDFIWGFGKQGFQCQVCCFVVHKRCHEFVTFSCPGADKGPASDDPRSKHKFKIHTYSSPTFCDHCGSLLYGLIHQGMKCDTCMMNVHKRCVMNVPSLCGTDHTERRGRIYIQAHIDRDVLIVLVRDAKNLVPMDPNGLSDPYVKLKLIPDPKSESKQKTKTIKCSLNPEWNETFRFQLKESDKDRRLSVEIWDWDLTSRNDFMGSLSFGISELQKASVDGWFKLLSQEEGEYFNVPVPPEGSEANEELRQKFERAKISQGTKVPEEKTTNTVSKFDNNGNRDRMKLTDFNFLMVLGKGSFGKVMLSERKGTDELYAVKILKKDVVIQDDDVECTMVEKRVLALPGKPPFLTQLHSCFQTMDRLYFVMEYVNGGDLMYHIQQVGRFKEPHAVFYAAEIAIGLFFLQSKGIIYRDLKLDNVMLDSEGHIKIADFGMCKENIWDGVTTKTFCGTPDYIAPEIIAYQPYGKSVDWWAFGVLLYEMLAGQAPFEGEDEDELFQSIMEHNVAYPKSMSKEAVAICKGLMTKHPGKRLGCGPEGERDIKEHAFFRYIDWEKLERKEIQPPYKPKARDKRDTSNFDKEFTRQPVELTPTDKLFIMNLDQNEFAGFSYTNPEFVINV
Sequence of Protein kinase C theta type (Homo sapiens) (Q04759 whole entry, looked up): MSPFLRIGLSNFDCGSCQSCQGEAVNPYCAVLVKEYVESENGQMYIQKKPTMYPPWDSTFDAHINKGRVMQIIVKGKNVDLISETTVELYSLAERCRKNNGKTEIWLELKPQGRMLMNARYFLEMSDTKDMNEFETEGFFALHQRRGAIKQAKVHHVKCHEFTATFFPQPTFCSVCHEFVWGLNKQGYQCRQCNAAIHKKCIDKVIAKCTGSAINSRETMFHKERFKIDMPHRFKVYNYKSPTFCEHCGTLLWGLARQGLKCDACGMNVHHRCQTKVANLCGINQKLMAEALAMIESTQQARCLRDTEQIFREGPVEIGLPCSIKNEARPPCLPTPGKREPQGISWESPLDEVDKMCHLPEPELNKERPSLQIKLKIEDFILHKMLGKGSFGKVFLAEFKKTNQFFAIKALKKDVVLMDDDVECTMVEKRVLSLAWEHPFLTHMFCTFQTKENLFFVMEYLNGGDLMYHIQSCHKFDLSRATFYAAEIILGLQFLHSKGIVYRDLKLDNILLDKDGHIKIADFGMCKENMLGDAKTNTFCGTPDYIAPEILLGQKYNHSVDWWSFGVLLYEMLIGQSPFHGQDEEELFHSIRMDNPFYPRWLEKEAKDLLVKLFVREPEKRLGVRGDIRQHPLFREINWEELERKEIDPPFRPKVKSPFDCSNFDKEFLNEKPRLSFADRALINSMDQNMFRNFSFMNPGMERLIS
Sequence of Rho-associated protein kinase 1 (Homo sapiens) (Q13464 2-1354 limits assumed): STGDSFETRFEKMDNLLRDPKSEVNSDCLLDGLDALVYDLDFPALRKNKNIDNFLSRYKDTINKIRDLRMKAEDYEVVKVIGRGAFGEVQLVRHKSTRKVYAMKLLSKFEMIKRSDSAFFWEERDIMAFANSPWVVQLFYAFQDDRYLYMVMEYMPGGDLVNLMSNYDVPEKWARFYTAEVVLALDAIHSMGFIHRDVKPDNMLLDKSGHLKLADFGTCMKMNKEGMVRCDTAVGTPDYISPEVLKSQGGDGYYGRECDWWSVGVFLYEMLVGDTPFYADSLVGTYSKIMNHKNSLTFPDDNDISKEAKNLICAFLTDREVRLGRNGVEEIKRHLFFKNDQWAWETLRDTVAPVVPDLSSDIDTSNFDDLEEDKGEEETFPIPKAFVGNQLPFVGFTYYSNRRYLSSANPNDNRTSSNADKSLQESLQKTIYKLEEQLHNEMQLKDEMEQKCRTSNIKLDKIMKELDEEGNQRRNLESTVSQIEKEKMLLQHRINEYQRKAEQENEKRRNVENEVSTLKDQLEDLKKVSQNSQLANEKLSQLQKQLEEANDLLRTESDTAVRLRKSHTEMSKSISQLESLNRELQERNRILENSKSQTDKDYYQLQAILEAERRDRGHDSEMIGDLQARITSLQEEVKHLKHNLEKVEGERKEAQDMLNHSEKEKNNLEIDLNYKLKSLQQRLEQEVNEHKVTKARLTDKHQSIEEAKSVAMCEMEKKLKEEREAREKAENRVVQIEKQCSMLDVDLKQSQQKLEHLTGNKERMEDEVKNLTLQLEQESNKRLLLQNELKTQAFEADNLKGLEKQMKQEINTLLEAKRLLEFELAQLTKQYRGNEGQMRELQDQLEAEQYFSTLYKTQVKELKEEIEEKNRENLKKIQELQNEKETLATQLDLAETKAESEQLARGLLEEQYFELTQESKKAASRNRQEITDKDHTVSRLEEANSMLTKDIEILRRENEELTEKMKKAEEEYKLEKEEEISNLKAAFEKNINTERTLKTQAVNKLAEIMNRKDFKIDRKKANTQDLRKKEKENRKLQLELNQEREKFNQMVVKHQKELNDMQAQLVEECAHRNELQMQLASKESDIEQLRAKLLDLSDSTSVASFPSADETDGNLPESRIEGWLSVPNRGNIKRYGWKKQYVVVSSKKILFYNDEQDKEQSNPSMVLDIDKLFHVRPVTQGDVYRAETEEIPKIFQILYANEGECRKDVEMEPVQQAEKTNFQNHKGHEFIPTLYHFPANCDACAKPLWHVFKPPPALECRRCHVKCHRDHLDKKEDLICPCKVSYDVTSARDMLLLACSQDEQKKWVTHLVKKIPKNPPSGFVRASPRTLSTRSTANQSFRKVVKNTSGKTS

For `NC(=O)c1ccc(Oc2nccc(-c3c(-c4ccc(F)cc4)ncn3C3CCNCC3)n2)cc1`, the inhibition is 2.68% in [1]; 2.53% in assay [2]; 1.91% in [3]; 3.83% in assay [4]; 3.82% in assay [5]; 1.9% in assay [6]. The inhibition in [7] stood at 5.22%; in assay [8] it was 4.57%; in [9], 6.71%; in assay [10], 4.04%; in [11], 3.14%; in assay [12] it was 4.58%. Moreover, the inhibition came to 5.2% in assay [13]; 4.67% in assay [14]; 6.78% in assay [15]; 5.65% in assay [16]; 6.43% in assay [17]; 3.5% in assay [18]. Moreover, the inhibition turned out to be 3.99% in assay [19] and 2.81% in assay [20].
With `COc1cc(Nc2ncc3c(C)nc(-c4cccc(Oc5ccccc5)c4)n3n2)cc(OC)c1OC`, the inhibition in assay [1] was 2.12%; in assay [2], 0.93%; in [3] it was 1.81%; in assay [4], 0.31%; in assay [5], -0.72%; in assay [6] it was 0.53%. Also, the inhibition in [7] is 0.55%; in [8], 1.42%; in [9], 2.93%; in assay [10], 1.26%; in assay [11], 3%; in assay [12], 1.74%. For the same compound, the inhibition stood at 3.77% in assay [13]; 1.98% in [14]; 2.3% in [15]; 1.18% in assay [16]; 2.71% in assay [17]; 1.26% in [18]. For the same compound, the inhibition in assay [19] was -0.03%; in [20], 1.05%.
